# USP28 block: inhibitors of human USP28 deubiquitinase | Ubiquitin carboxyl-terminal hydrolase 28 (Homo sapiens), Q96RU2 | purified USP28, Ub-rhodamine cleavage fluorescence, 30 min | inhibition, % at 25 µM | hit rate 3% among 47,000 | AID 1645857, 2021
# USP10 inh: inhibitors of human USP10 deubiquitinase | hit rate 1.1% among 47,000 | AID 1645856, 2021 | inhibition, % at 20 µM | Ubiquitin carboxyl-terminal hydrolase 10 (Homo sapiens), Q14694 | purified USP10, Ub-rhodamine fluorescence, 60 min
# USP17 inh: inhibitors of human USP17 deubiquitinase. purified USP17, Ub-rhodamine cleavage fluorescence, 3 h. hit rate 6.5% among 47,000. inhibition, % at 50 µM
# USP30 inh: inhibitors of human USP30 deubiquitinase | inhibition, % at 25 µM | hit rate 5.3% among 47,000 | purified USP30, Ub-rhodamine cleavage fluorescence
# USP8 block: inhibitors of human USP8 deubiquitinase; purified USP8, Ub-rhodamine cleavage fluorescence, 30 min; inhibition, % at 20 µM; Ubiquitin carboxyl-terminal hydrolase 8 (Homo sapiens), P40818; hit rate 4.2% among 47,000
# Active calls of the source: *; x = no result given. A selection: hits, their analogues and other compounds. The true share with any hit is near 13%. Cut-off read from the data, not from the text of the source: active = inhibition above about 30%; inactive = the rest.
SMILES,USP28 block,USP10 inh,USP17 inh,USP30 inh,USP8 block
Cc1ccn2c(NC(=O)c3cccc(S(C)(=O)=O)c3)c(-c3ccccc3)nc2c1,-15.6,-1.8,-19.8,-32.3,-24.9
Cc1ccc2cc(CCNC(=O)c3cccc(Br)c3)c(=O)[nH]c2c1,-11.1,8.9,67.1*,-0.9,-3.9
Cc1ccc(C(=O)CCC(=O)OCC(=O)c2ccc3[nH]c(=O)[nH]c3c2)cc1,52.0*,7.0,54.7*,34.4*,4.0
CC(C(=O)Nc1ccc(F)cc1)n1cnc2nc(N3CCCCC3)ncc2c1=O (stereo not drawn),-94.9,-4.3,-23.2,-111.7,32.3*
COc1cc(NS(=O)(=O)c2c[nH]c3ccc([N+](=O)[O-])cc23)cc(OC)c1OC,0.3,0.3,-9.1,1.6,-44.4
CC(=O)N1CCc2cc(CNS(=O)(=O)c3ccccc3)ccc21,8.9,1.1,2.9,17.0,-1.8
CC1CCCN(c2nc3c(c(=O)[nH]2)CN(Cc2cccnc2)CC3)C1 (stereo not drawn),-18.8,-1.8,-14.6,-56.7,-36.0
C[C@@H]1C(=O)O[C@H]2CC34[C@H]5C[C@@H](C(C)(C)C)C36[C@@H](OC(=O)[C@@H]6O)OC4(C(=O)O5)[C@]21O (stereo partly drawn),8.5,6.6,20.2,40.7*,0.0
CCOc1ccc(-n2c(C)c3c(C)nn4cc(-c5ccccc5)cc4c3c2C)cc1,8.5,9.3,30.7*,31.6*,29.0
COc1ccccc1-c1cc(CNCCN)n(Cc2ccc3ccccc3c2)n1,30.4*,-1.1,-12.6,44.5*,-104.3
C[C@@H](c1ccccc1)N1C(=O)N[C@@H](CCC(=O)Nc2ccc3c(c2)OCO3)C1=O,0.4,1.5,21.9,-6.5,52.2*
CCC(=O)Nc1nc(-c2ccc(C)cc2)ns1,6.3,0.3,45.6*,-79.8,2.7
COc1cccc(CCNC(=O)c2ccc(N3C(=O)C(C)(C)CS3(=O)=O)cc2)c1,25.6,-3.4,3.5,2.7,11.7
Cc1c(NC(=O)COc2ccc(C3CCCCC3)cc2)cccc1-c1nc2ncccc2o1,7.0,5.8,43.4*,22.3,-7.2
Cc1noc([C@@H]2C[C@H]3CN(S(=O)(=O)c4ccccc4C)C[C@H]3O2)n1,-3.9,0.0,-11.5,-4.5,-1.9
O=c1c(Cc2ccccc2)c(O)ccn1Cc1cccs1,4.6,0.8,5.0,-21.9,4.8
CC(C)N(CCSc1ccc(NC(=O)c2ccco2)nn1)C(C)C,-41.1,-5.1,-42.6,-177.9,-17.7
COc1ccc(C(C)=O)cc1COC(=O)c1ccc2c(c1)S(=O)(=O)N=C1CCCCCN12,26.3,24.5,45.3*,38.1*,24.0
Cc1c(C(=O)N2CCOCC2)cnn1-c1cc(-c2nc(C(C)C)no2)ccn1,11.6,0.3,4.7,13.7,12.0
Cc1cc(N2C(=O)c3oc4ccc(F)cc4c(=O)c3C2c2cccc(OCc3ccccc3)c2)no1 (stereo not drawn),1.0,1.8,-0.5,11.2,-3.8
CCCn1c(C(O)c2cccc3ccccc23)nc2ccccc21 (stereo not drawn),-19.6,-0.1,-7.9,-71.6,48.3*
Cc1cc(C)n(-c2ccc(C(=O)Nc3ccc(F)c(Cl)c3)nn2)n1,-1.3,4.4,12.2,17.1,-3.5
O=C(c1c(-c2ccccc2)nnc2ccccc12)N1CCN(Cc2ccccc2)CC1,-0.3,-1.5,-0.1,2.9,-6.9
Nc1cc(C2CCN(S(=O)(=O)c3ccc4c(c3)CCCC4)CC2)no1,10.2,3.0,16.4,47.7*,17.0
Cc1cc(C)n(CC2CCCCN2C(=O)c2ccc(C)n(C)c2=O)n1 (stereo not drawn),-11.0,1.9,-4.1,-7.6,-0.8
SMILES,USP28 block,USP10 inh,USP17 inh,USP30 inh,USP8 block
Cc1noc(-c2ccc(N3CCCC(C(=O)Nc4cccc(F)c4C)C3)nc2)n1 (stereo not drawn),-0.1,-3.1,18.0,-11.9,0.5
COc1ccc(-c2noc(CN(Cc3ccccc3F)S(C)(=O)=O)n2)c(OC)c1,7.9,0.7,2.0,9.5,-2.0
CCc1ccc(NC(=O)Cn2c(=O)n(C)c(=O)c3nscc32)cc1,24.2,-3.2,38.9*,-82.9,3.5
COC(=O)c1ccc(C(=O)OC)c(N2C(=O)CSCC2=O)c1,13.4,6.5,20.3,49.2*,35.9*
Cc1ccc(-c2cc(C(=O)N(Cc3cccc(F)c3)Cc3ccco3)no2)cc1,7.9,7.8,-3.4,23.7,27.7
COc1cc(CN2CC[C@@]3(NC(C)=O)CNC[C@H]3C2)ccc1OC1CCCC1,0.2,-6.9,0.9,-16.2,15.3
O=C(NC1CC1)c1ccc2c(=O)n3c(nc2c1)CCCC3,x,0.1,0.2,x,2.1
Cc1ccc(NC(=O)CSc2nnc(-c3ccncc3)o2)cc1F,-5.2,0.0,45.7*,6.5,-3.1

# Screens: PubChem, Buhrlage Lab, Dana-Farber Cancer Institute and Novartis Institutes for BioMedical Research (Cambridge, Mass)
